Screens (PubChem)
Compounds with a hit are over-represented: about 19% of the library has one in this group of screens.
IL1B secr inh: inflammasome signaling inhibition, IL-1 beta readout | THP-1 LPS/ATP IL-1B secretion, AlphaLISA, 16 h; active compounds read low | activity change, % at 57.5 µM | hit rate 4.7% among 360,000 | AID 743279; in the data active = activity change below about -50%; inconclusive = mostly about -30% to -49%
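THP-1 cells pretreated 1 hr with compounds (up to 57.5 uM final), then stimulated with LPS (250 ng/mL final) plus ATP (1.25 mM final); secreted IL-1B measured by AlphaLISA after 16 hr, decreased signal indicating inhibition.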
HT1080 IDH1KD tx: HT-1080 IDH1 knockdown cell toxicity (counter line). Potency, µM (highest dose often 46.1 µM), for the others: at the highest dose activity, negative = toxicity, hits mostly cytotoxic. HT-1080 IDH1 knockdown viability, ATP luminescence, 48 h. hit rate 2% among 360,000;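 note: potency is the fitted concentration of half-maximal effect; 0% = DMSO wells and -100% = cell-free medium wells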
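Assay cells: HT-1080 with IDH1 knockdown, 750 per well, RPMI/5% FBS. Exposure: 48 h at 37 °C following 2 h pre-incubation. Read: CellTiter-Glo luminescence; fitted concentration-response, curve class assigned.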
HT1080-NT tox: kills 2HG-producing HT-1080-NT fibrosarcoma cells | HT-1080-NT fibrosarcoma viability, CellTiter-Glo ATP luminescence, 48 h | hit rate 1.6% among 360,000 | Potency, µM (top dose mostly 46.1 µM), inactives show at the top dose activity, negative = less viability, most hits filed as cytotoxic | AID 686970;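 note: NT is the 2HG producing partner of a matched IDH1 knockdown line; potency is the fitted concentration of half-maximal effect; 0% = DMSO-treated cells and -100% = media-only wells without cells; nearly all actives have a fitted effect of over 55% in size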
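Luminescent CellTiter-Glo readout after 48 hours of compound exposure at 37 degrees C defined viability of HT-1080-NT cells. Activity was normalized to DMSO wells and cell-free media wells; concentration-response curves were fitted and assigned curve classes.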
DT40 TDP1 CPT: growth inhibition of DT40 Tdp1-/-;hTDP1 cells with camptothecin (screen for TDP1 inhibitors); chicken DT40 Tdp1-/-;hTDP1 cells + 20 nM CPT, ATP luminescence, 48 h; hit rate 12% among 420,000; Potency, µM (highest dose often 46.2 µM), for the others: at the top dose activity change, negative = growth inhibition, most hits filed as inhibitors; note: potency is the fitted concentration of half-maximal effect; nearly all actives have a fitted effect of over 55% in size
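Chicken DT40 Tdp1-/- cells stably complemented with human TDP1 were seeded at 400 cells/well in medium containing 20 nM camptothecin, exposed to pin-transferred compounds, and grown at 37 °C for at least 48 hr. Viability was read as ATP luminescence.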
DT40 TDP1 no CPT: qHTS for Inhibitors of human tyrosyl-DNA phosphodiesterase 1 (TDP1): qHTS in cells in absence of CPT | hit rate 15% among 420,000 | DT40 Tdp1-/- hTDP1 cells, no CPT, ATP luminescence, 48 h | Potency, µM (titrated, usually from 46.2 µM), without a hit: top-dose activity change, negative = growth inhibition, most hits filed as inhibitors; note: potency is the fitted concentration of half-maximal effect; nearly all actives have a fitted effect of over 55% in size
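Chicken DT40 Tdp1-/- cells complemented with human TDP1, screened without camptothecin (DMSO vehicle only), 400 cells/well. Compounds pin-transferred, cells incubated at 37 °C for at least 48 hr. Growth read as ATP-dependent luminescence (CellTiter-Glo, 30 min at RT).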
Numbers without * were called inactive. Unless noted, calls come from the whole dose curve; as a rule, active = well fitted curve in the direction sought with a large enough effect; inconclusive = small, poorly fitted or top-dose-only effect, or another doubt; inactive = no such curve, though single readings can be large; an effect the other way counts as inactive or inconclusive. Unless noted, % is set by controls: 0 for no effect and ±100 for the full control effect.

How did CCCn1cnc2cc(NCc3cccc(OC)c3)ccc21 do in these assays?
IL1B secr inh: -8; HT1080 IDH1KD tx: -1%; HT1080-NT tox: -11%; DT40 TDP1 CPT: -23%; DT40 TDP1 no CPT: inconclusive

Results for Cn1c(C(=O)N2CCN(c3ncccn3)CC2)cc2c(=O)n(C)c3ccccc3c21 ?
IL1B secr inh: -9; HT1080 IDH1KD tx: 7%; HT1080-NT tox: 3%; DT40 TDP1 CPT: inconclusive; DT40 TDP1 no CPT: 21µM*

How did COc1ccc(-c2csc(=NCCO)n2-c2ccccc2)cc1 do in these assays?
IL1B secr inh: -74*; HT1080 IDH1KD tx: -14%; HT1080-NT tox: -24%; DT40 TDP1 CPT: inconclusive; DT40 TDP1 no CPT: 18µM*

Results for O=C(NC(Cc1ccccc1)C(=O)O)/C(=C\c1ccc(F)cc1)NC(=O)c1ccccc1 (centres undefined) ?
IL1B secr inh: 9; HT1080 IDH1KD tx: 3%; HT1080-NT tox: -1%; DT40 TDP1 CPT: -16%; DT40 TDP1 no CPT: -2%

How did O=C(Cc1ccccc1)NCC(=O)OCc1ccc([N+](=O)[O-])cc1 do in these assays?
IL1B secr inh: 2; HT1080 IDH1KD tx: 5%; HT1080-NT tox: 18%; DT40 TDP1 CPT: -14%; DT40 TDP1 no CPT: -5%

Results for CC(=O)Nc1ccc2c(c1)[nH]c(=O)c1ccccc12 ?
IL1B secr inh: -14; HT1080 IDH1KD tx: -1%; HT1080-NT tox: 5%; DT40 TDP1 CPT: 0.82µM*; DT40 TDP1 no CPT: inconclusive

What do the screens show for `CC1Cc2cc(S(=O)(=O)NCc3ccccc3)ccc2N1C(=O)C1CCC1` (centres undefined)?
IL1B secr inh: 1; HT1080 IDH1KD tx: 0%; HT1080-NT tox: -4%; DT40 TDP1 CPT: 21µM*; DT40 TDP1 no CPT: 7.3µM*

Results for CCCN1CNc2c(c(=O)[nH]c(=S)n2CCc2cc(Cl)cc(Cl)c2)C1 ?
HT1080 IDH1KD tx: inconclusive; HT1080-NT tox: inconclusive; DT40 TDP1 CPT: 5.6µM*; DT40 TDP1 no CPT: 4µM*

Results for O=C(O)CSc1nnc(-c2ccc(Cl)cc2Cl)n1-c1ccc(Cl)cc1 ?
IL1B secr inh: 21; HT1080 IDH1KD tx: 4%; HT1080-NT tox: 5%; DT40 TDP1 CPT: 1%; DT40 TDP1 no CPT: 4%

What do the screens show for `O=C(CCCCCNC(=O)N1CCn2c1nc1ccccc12)N[C@@H](C(=O)O)c1ccccc1`?
IL1B secr inh: 27; HT1080 IDH1KD tx: 0%; HT1080-NT tox: 6%; DT40 TDP1 CPT: 6%; DT40 TDP1 no CPT: -5%

What do the screens show for `NC(=S)n1[nH]c(-c2ccc([N+](=O)[O-])cc2)c(N=Nc2ccccc2[N+](=O)[O-])c1=O`?
IL1B secr inh: 4; HT1080 IDH1KD tx: -1%; HT1080-NT tox: -1%; DT40 TDP1 CPT: inconclusive; DT40 TDP1 no CPT: inconclusive

How did C[C@@H]1CN([C@H](C)CO)C(=O)c2cc(NC(=O)Nc3ccc(F)cc3)ccc2O[C@@H](C)CCCCO[C@H]1CN(C)S(=O)(=O)c1cccs1 do in these assays?
IL1B secr inh: inconclusive; HT1080 IDH1KD tx: inconclusive; HT1080-NT tox: -25%; DT40 TDP1 CPT: inconclusive; DT40 TDP1 no CPT: 26µM*

What do the screens show for `CCSc1nnc(NC(=O)c2cc(C)nc3ccccc23)s1`?
IL1B secr inh: 27; HT1080 IDH1KD tx: -1%; HT1080-NT tox: -1%; DT40 TDP1 CPT: -12%; DT40 TDP1 no CPT: -15%

What do the screens show for `CC(C)CC(=O)Nc1nc(-c2ccc(S(=O)(=O)N3CCOCC3)cc2)cs1`?
IL1B secr inh: inactive; HT1080 IDH1KD tx: -13%; HT1080-NT tox: inconclusive; DT40 TDP1 CPT: 13µM*; DT40 TDP1 no CPT: 16µM*

How did COc1ccc(CN(C)C(=O)Cc2ccc(S(=O)(=O)N3CCOCC3)s2)cc1OC do in these assays?
IL1B secr inh: -16; HT1080 IDH1KD tx: -5%; HT1080-NT tox: -9%; DT40 TDP1 CPT: -3%; DT40 TDP1 no CPT: inconclusive

Results for Cc1oc(-c2cccc(Cl)c2)nc1CN1CCC(C(=O)NCc2cccnc2)CC1 ?
IL1B secr inh: -13; HT1080 IDH1KD tx: -3%; HT1080-NT tox: 1%; DT40 TDP1 CPT: inconclusive; DT40 TDP1 no CPT: -25%

Results for OC(COc1ccc2ccccc2c1)CN1CCCC1 (centres undefined) ?
IL1B secr inh: -24; HT1080 IDH1KD tx: -20%; HT1080-NT tox: inconclusive; DT40 TDP1 CPT: -20%; DT40 TDP1 no CPT: -11%

Results for CC(C(=O)c1ccc(Br)cc1)[n+]1cccc(NC(=O)c2ccccc2)c1 (centres undefined) ?
IL1B secr inh: inconclusive; HT1080 IDH1KD tx: 5%; HT1080-NT tox: 1%; DT40 TDP1 CPT: inconclusive; DT40 TDP1 no CPT: inconclusive

How did CC(=O)c1ccc(N2CCN(c3ncc(C(F)(F)F)cc3Cl)CC2)cc1 do in these assays?
IL1B secr inh: inconclusive; HT1080 IDH1KD tx: 0%; HT1080-NT tox: -5%; DT40 TDP1 CPT: inconclusive; DT40 TDP1 no CPT: 29µM*

How did CCN(CC(=O)Nc1c(F)cccc1F)C(=O)c1cccc(S(=O)(=O)N(C)c2ccccc2)c1 do in these assays?
IL1B secr inh: -5; HT1080 IDH1KD tx: -8%; HT1080-NT tox: 1%; DT40 TDP1 CPT: 13µM*; DT40 TDP1 no CPT: 15µM*

Results for Cc1ccc(C(=O)Nc2ccc(Cl)cn2)cc1 ?
IL1B secr inh: 24; HT1080 IDH1KD tx: 10µM*; HT1080-NT tox: 16µM*; DT40 TDP1 CPT: 7.3µM*; DT40 TDP1 no CPT: 8.2µM*

How did Cc1ccc(S(=O)(=O)N2C[C@H]3C(=O)C[C@@H](c4cccc(Cl)c4)N(S(=O)(=O)c4ccc(C)cc4)[C@H]3C[C@H]2c2cccc(Cl)c2)cc1 do in these assays?
IL1B secr inh: 26; HT1080 IDH1KD tx: 0%; HT1080-NT tox: -1%; DT40 TDP1 CPT: -9%; DT40 TDP1 no CPT: -28%

How did COC(=O)C1(C(=O)OC)C[C@H](/C=C/c2ccccc2)N(Cc2ccccc2OC)[C@@H]1c1cccc(Br)c1 do in these assays?
IL1B secr inh: 3; HT1080 IDH1KD tx: -12%; HT1080-NT tox: -8%; DT40 TDP1 CPT: inconclusive; DT40 TDP1 no CPT: inconclusive

Results for COc1ccc(S(=O)(=O)N2CCOC23CCN(S(=O)(=O)c2c(C)cc(C)cc2C)CC3)cc1 ?
IL1B secr inh: -9; HT1080 IDH1KD tx: -5%; HT1080-NT tox: -26%; DT40 TDP1 CPT: inconclusive; DT40 TDP1 no CPT: 16µM*

What do the screens show for `O=C(OC(C(=O)NCC1CCCO1)c1ccccn1)c1cccs1` (centres undefined)?
IL1B secr inh: -56*; HT1080 IDH1KD tx: 14%; HT1080-NT tox: 0%; DT40 TDP1 CPT: -2%; DT40 TDP1 no CPT: -3%

What do the screens show for `CC1(Cc2cc(Cl)ccc2C(F)(F)F)C(=O)Nc2cc(-c3ccccc3Cl)ccc21` (centres undefined)?
IL1B secr inh: -9; HT1080 IDH1KD tx: 0%; HT1080-NT tox: 1%; DT40 TDP1 CPT: -6%; DT40 TDP1 no CPT: -24%

What do the screens show for `O=C(CCCCN1CCCCC1)c1ccc2c(c1)Cc1ccccc1-2`?
IL1B secr inh: -5; HT1080 IDH1KD tx: 0%; HT1080-NT tox: -30%; DT40 TDP1 CPT: inconclusive; DT40 TDP1 no CPT: 21µM*

What do the screens show for `O=C(NCCc1nc2ccccc2n1Cc1ccc(Cl)cc1Cl)c1ccco1`?
DT40 TDP1 CPT: 1.8µM*; DT40 TDP1 no CPT: 1.8µM*

What do the screens show for `CCOC(=O)c1c(C)nn(-c2ccc(NC(=O)c3cccs3)cc2)c1C`?
IL1B secr inh: -96*; HT1080 IDH1KD tx: inconclusive; HT1080-NT tox: inconclusive; DT40 TDP1 CPT: 23µM*; DT40 TDP1 no CPT: 16µM*

What do the screens show for `O=C(OCCOCCN=C1NS(=O)(=O)c2ccccc21)c1ccc(F)cc1`?
IL1B secr inh: 36; HT1080 IDH1KD tx: 1%; HT1080-NT tox: -2%; DT40 TDP1 CPT: 1%; DT40 TDP1 no CPT: -19%
